# Shiga inhibitor = inhibitors of Shiga toxin in Vero cells | Vero cells, Shiga toxin protein synthesis inhibition reporter | inhibition, % at 38.7 µM | 290,000 tested, 9.2% active; in the data active = inhibition mostly above about 28%, no sharp cut-off; inactive = mostly below about 43%; note: 0% is about no effect
# SARS PLpro yeast = blocks SARS-CoV papain-like protease in a yeast assay; S. cerevisiae expressing SARS-CoV PLpro, growth rescue; 330,000 tested, 0.19% active; AID 485353; Potency, µM (titrated, usually from 32.9 µM), without a hit: at the top dose activity, positive = growth rescue, hits mostly activators; note: potency is the fitted concentration of half-maximal effect; 0% is about no effect; nearly all actives have a fitted effect of over 55% in size
# NS1 function inh = blocks influenza NS1 protein function. Potency, µM (highest dose often 46.1 µM), inactives show at the top dose activity, positive = more growth. 270,000 tested, 0.4% active; note: potency is the fitted concentration of half-maximal effect; actives are rising curves; nearly all actives have a fitted effect of over 50% in size
#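 A cell-based growth assay was used: compounds that relieve NS1-induced slow growth of budding yeast raise OD600. Assay medium was yeast nitrogen base with ammonium sulphate and -URA supplement, pH 6.0, with 2% galactose.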
# Cycloheximide cs = affects cycloheximide protein synthesis inhibition readout, counter-screen. cell reporter, cycloheximide protein synthesis inhibition counterscreen. 300,000 tested, 12% active. max response, %. AID 2314; in the data active = max response mostly above about 13%, no sharp cut-off; inactive = mostly below about 14%; note: read at 38.3 µM for the half of the compounds with a filed dose; 0% is about no effect
# An asterisk follows results filed as active; i = inactive; ? = inconclusive; . = no result given; + = active, no number; ! = a repeat was not active; [ ] = another dose, or the depositor's remark. An excerpt weighted towards active compounds, which were near 12% of everything screened. Unless noted, calls come from the whole dose curve.
SMILES,Shiga inhibitor,SARS PLpro yeast,NS1 function inh,Cycloheximide cs
CCc1cc(C(=O)Nc2ccc(C)cc2Br)cs1,71*,-4%,-25%,57*
Cc1ccc2nc(/C(C#N)=C/c3ccc(O)c(O)c3)[nH]c2c1,92*,11%,?,60*
CN(C)C(=O)Nc1ccccc1,88*!,0%,5%,41*!
CC1CN(c2nnc(NC(=O)c3ccccc3)s2)CC(C)O1 (stereo not drawn),62*,-7%,.,23
O=C(Nc1ccccc1)c1ccc(C(=O)Nc2ccccc2)nc1,49*,0%,0%,16
Cc1ccc(NC(=O)NCC(c2ccccc2)N(C)C)cc1 (stereo not drawn),68*,-2%,-3%,35*
CCCCOc1ccc(CN2CCN(CCO)CC2)cc1,24,0%,-6%,29*
Cc1ccccc1N1C(=O)NC(=O)/C(=C\c2cnn(-c3ccccc3)c2)C1=O,56*,19%,28%,24*
CCC(=O)Nc1ccc2c(c1)ncn2-c1ccc(OC)cc1,66*,8%,11%,46*
CCCn1c(COc2ccccc2OC)nc2ccccc21,.,1%,-21%,14*
O=C(NNc1nc2ccccc2s1)Nc1ccc(Cl)c(Cl)c1,60*,-3%,3%,40*
C=CCOC(=O)C1=C(C)NC(=O)NC1c1cc2c(cc1Br)OCO2 (stereo not drawn),-7,4%,23%,2
O=C(COc1ccccc1F)c1ccc(O)cc1O,-4,-8%,-195%,11
Cc1cc(C(=O)OCC(=O)c2ccc(Br)s2)c(C)o1,36,-8%,-15%,33*
O=C(O)C1C2C=CC(O2)C1C(=O)NC1CCCc2ccccc21 (stereo not drawn),-5,-5%,4%,-2
O=C(O)[C@@H]1[C@@H]2O[C@H]([C@@H](Br)[C@H]2Br)[C@H]1C(=O)O,.,.,3%,.
O=C(NC(=S)NNC(=O)c1ccccc1O)c1cccnc1,51*,3%,.,14
O=C(COc1ccccc1)Nc1ccc(-c2ccc(N3CCOCC3)nn2)cc1,.,0%,.,.
CCn1cc(CN2CCC(n3nccc3NC(=O)C3CCCC3)CC2)cn1,-5,3%,2%,1
O=C(CCCN1C(=O)/C(=C/c2ccccc2Cl)SC1=S)Nc1cccnc1,42*,30%,7%,29*
Cn1c(SCC(=O)Nc2nccs2)nnc1C12CC3CC(CC(C3)C1)C2,37,-6%,-6%,27*
COc1ccc2c(C(=O)CN3CCN(c4ccccc4)CC3)c[nH]c2c1,-22,0%,7%,-6
CN(C)CCCNC(=O)c1cc2sc3ccccc3c2s1,11,0%,1%,10
CC(C)(C)c1nnc2cccc(Cl)n12,-4,-1%,-8%,-4
CC1CCCCN1C(=O)Nc1cccc(C(F)(F)F)c1 (stereo not drawn),-5,3%,2%,-2
SMILES,Shiga inhibitor,SARS PLpro yeast,NS1 function inh,Cycloheximide cs
COc1ccc(C(=O)NNC(=O)C(=O)NCc2ccccc2)cc1,-15,0%,1%,-3
CCOC(=O)c1sc(=NC(=O)CCS(=O)(=O)c2ccccc2)n(C)c1C,1,0%,.,7
c1cncc(-c2nc(-c3cccs3)cs2)c1,53,-3%,-64%,44*
COc1ccc(N=NC2=C(O)CC(C)(C)CC2=O)cc1,124*,-12%,-5%,47*
Cc1ccccc1CC(=O)Nc1sc(C(C)C)cc1C(=O)N1CCOCC1,-12,-4%,-3%,-3
CCCC(C(=O)NC1CCCC1)N(C(=O)c1snc(C(N)=O)c1N)c1ccc(F)cc1 (stereo not drawn),-5,11%,7%,-2
O=C(CSc1nnc2ccc3ccccc3n12)c1ccc(F)cc1,.,0%,.,.
CCOC(=O)c1c[nH]n(-c2ccccc2)c1=O,30*,1%,.,20
COc1ccccc1NC(=O)CSc1nc(O)cc(=O)n1C,-19,2%,?,-3
CN(Cc1ccco1)C(=O)CN1C(=O)NC2(CCCCC2)C1=O,.,0%,.,.
COC(=O)c1ccccc1NC(=O)N1c2ccccc2Sc2ccccc21,-4,-8%,10%,-1
COC(=O)c1ccc(CC(=O)c2nc3ccccc3s2)cc1,20,2%,5%,20*
CCOc1cccc2sc(=NC(=O)c3ccco3)n(CC(=O)OC)c12,68*,1%,-3%,37*
Cc1ccc(C(c2nnnn2CCc2ccccc2)N2CCSCC2)cc1 (stereo not drawn),-1,-1%,-14%,0
COc1ccc(CCC(=O)OCC(=O)Nc2sccc2C(N)=O)cc1,.,2%,.,.
O=C(Nc1cccc(-c2nnc(-c3ccccc3)o2)c1)c1ccco1,11,-1%,-4%,6
O=C(c1ccc(F)cc1)C1CCN(C(=O)Nc2ccccc2Cl)CC1,23,-3%,.,-3
O=C(NNC(=O)c1ccccc1Cl)c1ccc2c(c1)OCCO2,.,-1%,.,.
COc1ccc(OC)c(-c2csc(NC(=O)Cc3ccccc3F)n2)c1,41*,-38%,-25%,28*
